We go through 10 compounds from PubChem BioAssay (NCATS).

“And” between values parts separate entries of the source, which are not always exact repeats. Equal values may be shown once. Unmarked numbers belong to inactive results. Results filed as inconclusive are left out. The source made the active and inactive calls. Unless noted, calls come from the whole dose curve; as a rule, active = well fitted curve in either direction with a large enough effect (not every such curve was filed as active); inconclusive = small, poorly fitted or top-dose-only effect, or another doubt; inactive = flat fitted curve, though single readings scatter.

Test [1] can be described thus: AP1 Signaling Pathway (AID 357). Note: % is set by controls: 0 for no effect and ±100 for the full control effect. The conditions noted are these: ME-180 AP-1-bla reporter, EGF-induced, beta-lactamase ratio, 5 h; series mostly up to 17.2 µM. Put shortly:
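AP-1-bla ME-180 cells with beta-lactamase reporter under AP-1 response element, stimulated with EC50 EGF; compounds titrated, 5 hours at 37 degrees Celsius. CCF4 read at 460/530 nm ratio; positive and negative modulators judged by AC50.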

Test [2] concerns the target Cytochrome P450 1A2 (Homo sapiens) (UniProt P05177). As to the kind of experiment: p450-cyp1a2 (AID 410; calls by dose curve; note: potency is the fitted concentration of half-maximal effect). The conditions noted are these: recombinant CYP1A2, luciferin-ME demethylation, luminescence; series mostly up to 25.6 µM. An outline of the steps: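 Luminescent readout of luciferin formed from Luciferin-ME by human CYP1A2; data normalized against complete inhibition by 57 uM furafylline. Enzyme 20nM, substrate 100uM at Km, 100mM KPO4 buffer, 60 min reaction at room temperature.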

A short description of test [3]: NFAT Signaling Pathway (AID 444).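 Note: carbachol stimulus at about its EC50 of 1 µM final; % is set by controls: 0 for no effect and ±100 for the full control effect.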 As to conditions: Jurkat NFAT-bla M1, carbachol, beta-lactamase ratio, 5 h; at 17.2 µM (top of the series) unless noted. An outline of the steps:
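Jurkat cells carrying an NFAT-driven β-lactamase reporter and co-transfected muscarinic M1 receptor were treated with compound plus carbachol (1 uM final, an EC50 level) for 5 h at 37 °C. CCF4 loading followed for 1 h at RT; 460/530 nm ratio gave %activity.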

A short description of test [4]: Stat Signaling Pathway (AID 446).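 Note: ME-180 cervical cancer cells given 40 pM IL-6 alongside compound; SIE-controlled beta-lactamase reporter measured as 460/530 nm FRET emission ratio; % is set by controls: 0 for no effect and ±100 for the full control effect.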 The conditions noted are these: ME-180 SIE beta-lactamase reporter, IL-6 stimulated, 5 h; series mostly up to 17.2 µM. An outline of the steps: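 ME-180 cells carrying a SIE-driven beta-lactamase reporter are stimulated with 40 pM IL-6 for 5 h at 37C in the presence of compound. The 460/530 nm FRET substrate ratio is read after 2.5 h at RT. Data are normalised to 300 pM IL-6 and to 125 nM JAK inhibitor controls.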

Test [5] deals with Glucocorticoid receptor (Homo sapiens) (UniProt P04150). The experiment in a line: GR-GFP Redistribution (AID 450;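 active = compounds whose dose series gives a full or clear partial fitted curve of increased nuclear translocation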; note: potency is the fitted concentration of half-maximal effect). The conditions noted are these: U2OS GR-GFP nuclear translocation, laser cytometry, 2 h.
For test [6] the target is unchanged. As to the kind of experiment: GR-EFC Redistribution (AID 451; calls by dose curve; note: potency is the fitted concentration of half-maximal effect). The conditions noted are these: CHO-K1 GR-EFC translocation, beta-gal luminescence, 2 h. An outline of the steps: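 CHO-K1 cells stably expressing nuclear-localized β-gal enzyme acceptor and GR fused C-terminally to the enzyme donor fragment; ligand-driven nuclear translocation restores β-gal by complementation. Compounds titrated up to 46 uM final, 2 h at 37 °C; luminescence read.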

In test [7] the target is Mitogen-activated protein kinase 10 (Mus musculus) (UniProt Q61831). The experiment in a line: JNK3 AlphaScreen Assay (AID 530).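 Note: kinase came from lysate of stimulated human HepG2 cells; signal reports phosphorylation of biotinylated GST-cJun 1-79 at Ser73 with 10 µM ATP; % is set by controls: 0 for no effect and ±100 for the full control effect.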 As to conditions: JNK3 lysate, c-Jun phosphorylation; series mostly up to 25.6 µM. An outline of the steps: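 Inhibitors reduce antibody binding to phosphorylated biotin-cJun, lowering AlphaScreen luminescence. Lysates from HepG2 cells pre-activated by IL-1beta plus TNF-alpha supplied JNK3; compounds were titrated.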
A general note: Alpha assays give light when donor and acceptor beads are brought close together.

The target of test [8] is 3',5'-cyclic-AMP phosphodiesterase 4B (Homo sapiens) (UniProt Q07343). The experiment in a line: qHTS Assay for Inhibitors of PDE-IV (AID 607; active = well fitted activation curve with a large enough effect in the main read-out, with a control signal flat, not every such curve was filed as active; note: % of control where 0% means no effect). The conditions noted are these: HEK293 ACTOne CNG channel cells, membrane potential fluorescence; series mostly up to 22.9 µM. An outline of the steps: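 HEK293 ACTOne cells with CNG channel (1000/well), endogenous PDE4; membrane potential dye, compounds up to 22.9 uM final. Fluorescence Ex 535/Em 590; RO 20-1724 (100 uM final) as reference.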
(In general: qHTS replaces the single test concentration by a dilution series.)

The target in test [9] is Lysosomal acid glucosylceramidase (Homo sapiens) (UniProt P04062). The experiment in a line: Glucocerebrosidase-p2 (AID 348; in the data active = potency below about 10 µM; note: potency is the fitted concentration of half-maximal effect). The conditions noted are these: purified GBA, blue fluorogenic substrate, 40 min. Put shortly:
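Compounds titrated from 0.6 nM upwards against 0.2 nM enzyme in pH 5.9 citric acid/KH2PO4, taurocholate, tween-20; blue fluorogenic substrate 80 uM, 40 min room temperature, stopped and read Ex 365/Em 440 for AC50.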

Sequence of Cytochrome P450 1A2 (Homo sapiens) (P05177 whole entry, looked up): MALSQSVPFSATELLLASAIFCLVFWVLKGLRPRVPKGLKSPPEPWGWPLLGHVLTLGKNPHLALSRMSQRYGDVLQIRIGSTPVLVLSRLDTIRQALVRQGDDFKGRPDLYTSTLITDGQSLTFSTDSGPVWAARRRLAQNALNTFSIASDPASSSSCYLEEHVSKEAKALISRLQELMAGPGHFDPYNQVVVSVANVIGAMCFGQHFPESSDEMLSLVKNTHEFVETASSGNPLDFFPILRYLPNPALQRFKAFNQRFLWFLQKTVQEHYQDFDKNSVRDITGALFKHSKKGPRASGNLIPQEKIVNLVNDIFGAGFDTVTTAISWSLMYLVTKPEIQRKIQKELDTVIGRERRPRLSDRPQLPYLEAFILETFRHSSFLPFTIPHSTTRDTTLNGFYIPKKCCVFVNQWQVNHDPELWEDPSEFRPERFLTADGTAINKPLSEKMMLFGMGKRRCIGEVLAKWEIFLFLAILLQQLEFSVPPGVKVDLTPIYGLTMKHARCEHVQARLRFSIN
Sequence of Glucocorticoid receptor (Homo sapiens) (P04150 whole entry, looked up, the tested form may be a part): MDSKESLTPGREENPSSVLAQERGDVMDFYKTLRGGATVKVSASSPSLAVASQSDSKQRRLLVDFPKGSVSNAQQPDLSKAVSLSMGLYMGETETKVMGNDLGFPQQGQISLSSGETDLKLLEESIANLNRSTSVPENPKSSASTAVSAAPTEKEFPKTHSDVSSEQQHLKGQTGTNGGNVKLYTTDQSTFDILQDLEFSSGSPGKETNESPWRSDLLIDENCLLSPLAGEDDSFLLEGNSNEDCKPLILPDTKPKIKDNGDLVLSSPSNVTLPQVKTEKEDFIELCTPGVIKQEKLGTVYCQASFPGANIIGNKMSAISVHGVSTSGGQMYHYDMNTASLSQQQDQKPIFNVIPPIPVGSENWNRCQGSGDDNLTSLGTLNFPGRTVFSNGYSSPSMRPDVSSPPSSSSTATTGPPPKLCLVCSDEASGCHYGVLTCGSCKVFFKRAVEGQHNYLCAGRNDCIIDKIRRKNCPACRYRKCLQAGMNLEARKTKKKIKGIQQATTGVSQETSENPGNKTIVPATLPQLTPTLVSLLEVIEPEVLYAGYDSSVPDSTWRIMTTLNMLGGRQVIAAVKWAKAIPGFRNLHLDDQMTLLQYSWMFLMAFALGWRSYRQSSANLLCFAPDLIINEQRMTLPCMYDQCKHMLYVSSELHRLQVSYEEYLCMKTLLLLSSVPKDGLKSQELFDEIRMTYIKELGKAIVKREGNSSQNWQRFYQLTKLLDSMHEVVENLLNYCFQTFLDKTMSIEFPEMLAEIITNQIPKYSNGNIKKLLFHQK
Sequence of 3',5'-cyclic-AMP phosphodiesterase 4B (Homo sapiens) (Q07343 whole entry, looked up): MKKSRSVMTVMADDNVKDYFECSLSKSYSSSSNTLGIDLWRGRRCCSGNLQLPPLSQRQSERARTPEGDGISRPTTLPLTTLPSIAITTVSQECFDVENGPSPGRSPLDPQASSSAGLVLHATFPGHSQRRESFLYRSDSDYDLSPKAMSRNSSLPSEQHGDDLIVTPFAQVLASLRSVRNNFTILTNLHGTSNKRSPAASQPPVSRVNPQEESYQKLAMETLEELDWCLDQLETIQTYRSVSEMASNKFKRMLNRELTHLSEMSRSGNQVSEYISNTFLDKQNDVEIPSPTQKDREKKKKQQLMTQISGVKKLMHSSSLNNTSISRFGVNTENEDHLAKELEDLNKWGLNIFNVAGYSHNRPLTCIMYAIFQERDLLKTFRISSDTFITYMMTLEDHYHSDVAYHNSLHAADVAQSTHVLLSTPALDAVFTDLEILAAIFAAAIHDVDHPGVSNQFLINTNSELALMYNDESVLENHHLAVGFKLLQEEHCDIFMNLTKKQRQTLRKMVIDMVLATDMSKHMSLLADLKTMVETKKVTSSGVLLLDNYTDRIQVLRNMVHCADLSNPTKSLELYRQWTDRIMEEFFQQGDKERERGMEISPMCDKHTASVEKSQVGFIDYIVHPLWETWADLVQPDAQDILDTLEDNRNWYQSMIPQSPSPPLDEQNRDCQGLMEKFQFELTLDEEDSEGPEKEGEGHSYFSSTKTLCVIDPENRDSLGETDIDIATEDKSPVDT
Sequence of Lysosomal acid glucosylceramidase (Homo sapiens) (P04062 whole entry, looked up): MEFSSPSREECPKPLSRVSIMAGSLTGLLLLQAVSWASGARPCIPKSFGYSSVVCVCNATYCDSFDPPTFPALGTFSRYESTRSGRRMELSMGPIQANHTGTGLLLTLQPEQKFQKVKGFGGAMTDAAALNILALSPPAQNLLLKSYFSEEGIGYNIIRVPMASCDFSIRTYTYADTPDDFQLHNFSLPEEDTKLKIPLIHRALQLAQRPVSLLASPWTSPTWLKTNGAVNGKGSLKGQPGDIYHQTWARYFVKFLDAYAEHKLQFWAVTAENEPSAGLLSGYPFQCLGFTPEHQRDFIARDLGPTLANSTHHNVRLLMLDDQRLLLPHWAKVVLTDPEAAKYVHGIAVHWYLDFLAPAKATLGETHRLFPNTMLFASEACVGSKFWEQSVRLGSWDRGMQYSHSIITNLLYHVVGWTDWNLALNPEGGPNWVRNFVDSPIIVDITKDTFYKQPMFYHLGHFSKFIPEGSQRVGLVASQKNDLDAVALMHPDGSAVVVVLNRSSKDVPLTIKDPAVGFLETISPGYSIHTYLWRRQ

As to `COc1cc(N)c(Cl)cc1C(=O)NC1CCN(Cc2ccccc2)CC1`, the outcome in test [1], in test [4] and in test [8] was inactive. Also, the Potency is 12.6 µM (active) in test [2], > 20.6 µM in test [5] and > 20.6 µM in [6]. Further, the activity change, negative = inhibition in test [3] was -14.7%. Moreover, the Potency entry in [7] was “inactive”.
With `Cc1cc(-c2ccccc2)nnc1NCCN1CCOCC1`, the result in [1], in [4] and in test [8] was inactive. Further, the Potency in test [2] is 10 µM (active). Also, the activity change, negative = inhibition in [3] was -10.7% and -25.7%. For the same compound, the Potency entry in test [7] was “inactive”.
In the case of `CC[N+](C)(CC)CCOC(=O)C(O)(c1ccccc1)C1CCCCC1` (stereo not given), the outcome in test [1] and in [4] was inactive. Moreover, the activity change, negative = inhibition in test [3] is -95.5% (active). The Potency in test [5] is > 20.6 µM.
`COc1cc(C(=O)NCc2ccc(OCCN(C)C)cc2)cc(OC)c1OC`: the outcome in [1], in test [4] and in test [8] was inactive. Besides, the Potency entry in [2] and in test [7] was “inactive” each time. The activity change, negative = inhibition in test [3] is -15.8%. Further, the Potency in [5] and in [6] was > 20.6 µM in each case.
As to `CCc1cc(Cl)c(OC)c(C(=O)NC[C@@H]2CCCN2CC)c1O`, the outcome in test [1], in test [4] and in test [8] was inactive. Besides, the Potency in test [2] was 3.98 µM (active); in test [5], > 20.6 µM; in test [6], > 20.6 µM. Moreover, the Potency result in [7] was “inactive”.
For `Cc1c(-c2ccccc2)oc2c(C(=O)OCCN3CCCCC3)cccc2c1=O`, the outcome in [1] and in test [4] was inactive. For the same compound, the figures for the Potency in test [2], in test [5] and in [6] were 6.31 µM (active), > 20.6 µM and > 20.6 µM, respectively. Further, in [3], the activity change, negative = inhibition is -3.52%. In test [7], the Potency result is “inactive”.
Regarding `CCN(CC)CCNC(=O)c1cc(Br)c(N)cc1OC`, the outcome in test [1], in [4] and in test [8] was inactive. In addition, the Potency in test [2] was 10 µM (active). The Potency result in test [7] is “inactive”.
Turning to `NS(=O)(=O)c1cc(C(=O)O)cc(N2CCCC2)c1Oc1ccccc1`, the result in [1], in [4] and in [8] was inactive. Moreover, the Potency entry in test [2] and in test [7] was “inactive” in each case. Also, the activity change, negative = inhibition in test [3] is -7.88%. Besides, the Potency in [5] was 2.81 µM (active); in test [6], > 20.6 µM.
Turning to `CCc1oc2ccccc2c1C(=O)c1cc(Br)c(O)c(Br)c1`, the Potency in [9] is > 11.4 µM; in [5] it was > 20.6 µM and > 46 µM; in test [6], > 20.6 µM and > 9.22 µM. For the same compound, the Potency result in [7] was “inactive”. In test [8], the outcome was inactive.
For `O=C(CCCN1CC=C(n2c(=O)[nH]c3ccccc32)CC1)c1ccc(F)cc1`, the result in test [1] and in test [4] was inactive. Further, the Potency entry in test [2] and in test [7] was “inactive” each time. For the same compound, in test [3], the activity change, negative = inhibition is -14.9%. In addition, the Potency in test [5] and in [6] was > 20.6 µM each time.
